# PubChem BioAssay AID623911 (Vanderbilt High Throughput Screening Facility, 2012)
# The whole screen tested about 2,100 compounds, of which about 770 (37%) were called active. This is one part of the list. Unmarked numbers belong to inactive results.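 Rule for the calls: active = by-eye trace score of 1 for enhancers or -1 for inhibitors, so actives lie on both sides (some results past the limit were not filed as active); inactive = score 0, or 3 fluorescent, or 4 baseline rise.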
# Biological target: G protein-activated inward rectifier potassium channel 2 (Homo sapiens) + G protein-activated inward rectifier potassium channel 1 (Homo sapiens) (UniProt P48051+P48549)
# Assay: GIRK1/2 thallium flux modulators, retest, confirmation, cell-based, HEK293 rmGlu8/hGIRK1/2, FluoZin-2 (AID 623911)
# Details: HEK293 rmGlu8/hGIRK1/2, thallium flux FluoZin-2; actives lie on both sides; glutamate co-added at its EC20 level
# Chain of G protein-activated inward rectifier potassium channel 2 (Homo sapiens) + G protein-activated inward rectifier potassium channel 1 (Homo sapiens) (P48051 whole entry, looked up): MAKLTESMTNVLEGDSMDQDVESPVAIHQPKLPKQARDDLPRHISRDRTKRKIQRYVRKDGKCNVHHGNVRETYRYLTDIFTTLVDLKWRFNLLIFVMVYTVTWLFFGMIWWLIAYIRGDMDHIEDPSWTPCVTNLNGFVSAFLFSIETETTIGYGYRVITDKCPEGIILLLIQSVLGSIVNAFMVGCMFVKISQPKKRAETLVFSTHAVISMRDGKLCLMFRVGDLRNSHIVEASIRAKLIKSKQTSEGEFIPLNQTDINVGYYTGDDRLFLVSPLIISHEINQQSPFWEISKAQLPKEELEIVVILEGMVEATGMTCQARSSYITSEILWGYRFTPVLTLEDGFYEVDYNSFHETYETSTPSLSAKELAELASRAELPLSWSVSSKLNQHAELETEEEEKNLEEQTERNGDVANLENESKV
# Chain of G protein-activated inward rectifier potassium channel 2 (Homo sapiens) + G protein-activated inward rectifier potassium channel 1 (Homo sapiens) (P48549 whole entry, looked up): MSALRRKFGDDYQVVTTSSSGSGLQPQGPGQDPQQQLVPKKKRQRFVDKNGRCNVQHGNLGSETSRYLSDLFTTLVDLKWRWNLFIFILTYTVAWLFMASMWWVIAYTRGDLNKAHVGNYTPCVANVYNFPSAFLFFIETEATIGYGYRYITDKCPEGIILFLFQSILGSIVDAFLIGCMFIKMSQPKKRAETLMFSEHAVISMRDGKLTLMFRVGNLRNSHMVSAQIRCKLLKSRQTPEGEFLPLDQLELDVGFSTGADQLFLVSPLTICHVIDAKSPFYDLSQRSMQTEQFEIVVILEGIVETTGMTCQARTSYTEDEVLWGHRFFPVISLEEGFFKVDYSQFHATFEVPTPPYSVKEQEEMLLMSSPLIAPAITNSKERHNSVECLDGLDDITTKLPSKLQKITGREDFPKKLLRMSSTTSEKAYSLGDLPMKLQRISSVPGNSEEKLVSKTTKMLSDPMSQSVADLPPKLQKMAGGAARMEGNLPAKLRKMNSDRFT
row,SMILES,manual score
1,O=C(NC(=S)Nc1ccc2c(c1)OCO2)c1ccccc1,0
2,Brc1ccccc1-c1nnc2sc(-c3ccc4c(c3)OCCO4)nn12,-1 (active)
3,CC1CCCCC1n1c(=S)[nH]c2ccccc2c1=O (stereo not drawn),1 (active)
4,CCOC(=O)C1=C(C)OC(N)=C(C#N)C1c1cncc(-c2ccc(F)cc2)c1 (stereo not drawn),-0.5
5,O=C(Cc1ccccc1)Nc1nc(-c2cccs2)cs1,0
6,CC(c1ccc(Cl)cc1)n1c(-c2ccc3ccccc3n2)n[nH]c1=S (stereo not drawn),1 (active)
7,Cc1cc(N2C(=O)C(O)=C(C(=O)c3ccc(C)o3)C2c2cccs2)no1 (stereo not drawn),0
8,Cc1ccc(C)c(OCC(O)CN2C(C)CCCC2C)c1 (stereo not drawn),-1 (active)
9,Cc1cccc(OCCn2c(=S)[nH]c3ccccc32)c1,0
10,CCCc1nc2ccccc2c(=O)n1/N=C/c1c(C)[nH]n(-c2ccc(C)cc2)c1=O,1 (active)
11,CC1=CC(=O)OC1Cc1ccncc1 (stereo not drawn),0
12,CCOC(=O)Cc1csc(NC(=O)Nc2ccccc2)n1,1 (active)
13,COc1cc(NC(=O)c2ccc(C)cc2)c(OC)cc1NC(=O)CN1CCCCC1,0
14,COc1cc(/C=C2\SC(=S)NC2=O)ccc1OS(=O)(=O)c1ccccc1,1 (active)
15,N=c1oc2ccc3ccccc3c2cc1-c1nc(-c2ccccc2)cs1,3
16,COc1cccc(NC(=O)CSc2nc(N)cc(N)n2)c1,0
17,C=C(C)CNC(=S)N/N=C1\CCCCc2ccccc21,0
18,Cn1c(=O)c(NCCc2ccccc2)c2c3c(cccc31)C(=O)c1ccccc1-2,3
19,COc1ccccc1OCC(O)Cn1c(=N)n(Cc2ccccc2)c2ccccc21 (stereo not drawn),-1 (active)
20,COc1ccccc1C1=Nn2c(nnc2C2CCCCC2)SC1,-1 (active)
21,CC1(C)Cc2c(sc3[nH]c(=S)n(Cc4ccco4)c(=O)c23)CO1,1 (active)
22,COc1cc2c(cc1NC(=O)COc1ccccc1OC)oc1ccccc12,0

row,SMILES,manual score
1,CCN(c1ccc2c(c1)OCO2)S(=O)(=O)c1cc(Br)cc2c1N(C(=O)C1CC1)CC2,-1 (active)
2,CCOC(=O)Cc1csc(NC(=S)NC(=O)C(C)(C)C)n1,1 (active)
3,CC1CCN(c2ncccc2C(=O)O)CC1,0
4,O=C(NNc1ncc(C(F)(F)F)cc1Cl)c1c(Cl)cccc1Cl,0
5,COc1cccc(NC(=O)CC2COc3ccccc3O2)c1 (stereo not drawn),1 (active)
6,CCOC(=O)Cc1csc(NC(=S)NC(=O)c2ccccc2C)n1,1 (active)
7,COc1ccc(Nc2nc(N)nc(CSc3nnc(C)s3)n2)cc1,0
8,CCCc1nc2scc(-c3ccccc3)c2c(=O)n1N,0
9,Cc1nn(CC(=O)Nc2ccc(Cl)c(S(=O)(=O)N(C)C)c2)c(C)c1[N+](=O)[O-],1 (active)
10,CC(C)Cn1c2c(c(O)c(C(=O)Nc3ncccc3O)c1=O)CCCC2,0
11,COC(=O)c1ccc(C(=O)NC(=S)Nc2nc3c(s2)CCCC3)cc1,1 (active)
12,Cc1cccc(C)c1NC(=S)NC(=O)CCc1ccccc1,0
13,CC(C)Sc1oc(-c2ccco2)nc1S(=O)(=O)c1ccccc1,-1 (active)
14,CCN1CCN(CCCOc2ccc(-c3ccccc3)cc2)CC1,-1 (active)
15,COc1ccccc1NC(=O)C(=O)NNC(=O)c1ccco1,1 (active)
16,Fc1cccc(-n2c(-c3ccco3)nc3nc4ccccc4nc32)c1,0
17,COC(=O)c1ccc(N2C(=O)CC(Sc3n[nH]c(C)n3)C2=O)cc1 (stereo not drawn),0
18,Cc1cc(-c2n[nH]c(=S)n2/N=C/c2ccc(Br)s2)n[nH]1,0
19,O=C(CSCc1ccc(Br)cc1)N=Nc1c(O)[nH]c2ccccc12,0
20,COc1ccc(-c2nn(-c3ccccc3)cc2/C=N/n2cnnc2)cc1OC,0
21,CC(=O)CN1Cc2ccccc2/C1=N\C(=O)Nc1ccccc1,0
22,CC(C)Cn1cnc2sc3c(c2c1=N)CCCC3,-1 (active)

row,SMILES,manual score
1,CCOC(=O)c1ccc(CNCc2ccc(Br)cc2)cc1,0
2,O=C(N/N=C/c1c(Cl)cccc1Cl)c1cccc(F)c1,0
3,Cc1ccc(OCC(=O)NNC(=O)C(C)Sc2ncnc3sc(C)c(C)c23)cc1 (stereo not drawn),1 (active)
4,CC(C)Oc1ccc(C2CC(=O)N(c3ccccc3)C2=O)cc1 (stereo not drawn),0
5,Cc1ccc(C(=O)NNC(=S)Nc2cccc3ccccc23)s1,0
6,Cc1onc(-c2c(F)cccc2Cl)c1C(=O)OCn1nnc2ccccc2c1=O,-1 (active)
7,Cc1ccc(-n2nnnc2-c2nc3ccccc3s2)cc1,0
8,Cc1cccc(-c2nc(CN3CCCC(C(=O)NC4CCCCC4)C3)c(C)o2)c1 (stereo not drawn),-1 (active)
9,CN(C)c1nc2n(c(=O)n1)C(C#N)CS2 (stereo not drawn),0
10,COc1cccc(NC(=O)Nc2cccs2)c1,1 (active)
11,CCCOc1nc2c(c(=O)n(C)c(=O)n2C)n1Cc1cccc2ccccc12,-0.5
12,COc1ccc(-n2ncc3c(NCc4cccs4)ncnc32)cc1,0
13,COc1ccccc1NC(=O)c1ccc(S(=O)(=O)N2CCCC2)cc1,0
14,COCCCN1C(=O)C(=O)/C(=C(/O)c2ccc(C)cc2)C1c1ccccc1 (stereo not drawn),0
15,NC(=O)SCC(=O)Nc1ccc(Cl)cc1,1 (active)
16,CN(C)CCNc1nc2c(c(=O)[nH]c(=O)n2C)n1CCCc1ccccc1,0
17,S=C(Nc1ccc(Cl)cc1)c1nc2ccccc2[nH]1,1 (active)
18,O=C(CSc1c[nH]c2ccccc12)NCc1ccc2c(c1)OCO2,-0.5
19,Cc1cccc2c(=O)cc(C)n(CC(=O)N3CCCCC3)c12,0
20,CCCn1c(NCc2ccc(N(C)C)cc2)nc2ccccc21,-1 (active)
21,O=S(=O)(c1ccccc1)N1CCN(C(=S)Nc2ccc(F)cc2)CC1,0
22,CCOC(=O)N1CCN(C(=O)CSc2ncnc3ccccc23)CC1,0

row,SMILES,manual score
1,CCc1nc(N2CCOCC2)c(C#N)c2c1CCCC2,0
2,FC(F)(F)c1cccc(NC(=S)NC2CCCC2)c1,1 (active)
3,COc1cccc2[nH]c3c(N4CCCC(C)C4)ncnc3c12 (stereo not drawn),-1 (active)
4,CCN1CCN(C(=O)c2ccc3c(=O)n(C4CCCC4)c(=S)[nH]c3c2)CC1,0
5,Cc1ccccc1C(=O)Nc1ccc2nc3n(c(=O)c2c1)CCC3,0
6,O=C(COc1ccccc1)NC(=S)Nc1ccc2c3c(cccc13)CC2,0.5
7,CNC(=O)c1ccc2nc(NC(C)=O)sc2c1,-0.5
8,COC(=O)Nc1nc(C)c(C(=O)N(C)C)s1,0
9,Cc1ccc(NC(=O)COc2cccnc2[N+](=O)[O-])cc1S(=O)(=O)N1CCCCC1,1 (active)
10,CCOC(=O)C(CC)Sc1nnc2cc(C)c3ccccc3n12 (stereo not drawn),0
11,COc1c(Cl)cc(Cl)cc1CNCCNCC(C)O (stereo not drawn),1 (active)
12,CC(C)(C)NC(=O)C(c1ccncc1)N(C(=O)c1csnn1)c1ccccc1 (stereo not drawn),0
13,CCn1c(=NC(=O)CSC(C)=O)sc2ccccc21,0
14,Cc1cc(C(F)(F)F)c2c(=O)[nH]c(=O)n(Cc3ccccc3)c2n1,0
15,Cc1cccc(N2C(N)=NC(N)=NC23CCCCC3)c1,0
16,Oc1c(N=Nc2ccccn2)ccc2ccccc12,1 (active)
17,C=C(C)C1CC=C(C)/C(=N/NC(=O)COc2ccc(C)cc2)C1 (stereo not drawn),0
18,N#CCCn1nc(-c2ccc(Cl)cc2)cc1Nc1ccccc1NC(=O)C(F)(F)F,1 (active)
19,CCOc1ccc(-c2nc(-c3cccnc3)no2)cc1OCC,0
20,Oc1ccc2ccccc2c1N=Nc1ccccn1,0
21,CC(C)Oc1cccc(C(=O)NC(=S)N2CCN(c3ccc(C(F)(F)F)cc3[N+](=O)[O-])CC2)c1,1 (active)
22,CC(C)C(=O)NC(=S)N(Cc1ccccc1)Cc1ccccc1,1 (active)

row,SMILES,manual score
1,O=C1CCC(/C=C/c2ccccc2)=NN1Cc1ccc(Cl)c(Cl)c1,0
2,CC(C)(C)c1csc(NC(=O)c2ccc3nccnc3c2)n1,0
3,Cc1sc2nc(CN3CCCC3)nc(N3CCN(S(=O)(=O)c4cccs4)CC3)c2c1C,-1 (active)
4,CCN(CC)CCCn1c(=S)[nH]c2cc(Cl)ccc2c1=O,0
5,CN(C)CCCOc1ccc(C(C)(C)c2ccccc2)cc1,0
6,COc1ccc2cc(C(=O)NCC(=O)O)sc(=O)c2c1OC,0
7,O=C1C(Cl)=C(N2CCOCC2)C(=O)N1c1cccc(Cl)c1,0
8,Cc1ccc(C2c3c(oc4ccc(Cl)cc4c3=O)C(=O)N2CCCN2CCOCC2)o1 (stereo not drawn),0.5
9,CCOc1ccccc1NC(=O)Nc1cccc(C(C)=O)c1,0
10,CCc1cccc(NC(=O)CSC2=NS(=O)(=O)c3ccccc32)c1,1 (active)
11,COc1cccc(NC(=O)Cn2nnc(C(=O)Nc3ccccc3)c2N)c1,1 (active)
12,CC(=C/c1ccccc1)/C=N/n1c(-c2ccco2)n[nH]c1=S,0
13,CCOc1ccc(C(C)=O)cc1N1C(=O)C2C(C1=O)C1C=CC2C12CC2 (stereo not drawn),0
14,O=C(CSc1nc(CCC2CCCC2)nc2ccccc12)NCc1ccc2c(c1)OCO2,1 (active)
15,CCOC(=O)c1c(NC(=O)C2C3C=CC(C3)C2C(=O)O)sc2c1CCC(CC)C2 (stereo not drawn),0
16,O=c1c2ccccc2nc(-c2ccccc2)n1/N=C/c1ccc([N+](=O)[O-])cc1,0
17,O=C(NC(=S)Nc1ccccc1N1CCCC1)c1ccc(-c2cccc([N+](=O)[O-])c2)o1,0
18,Cc1cs/c(=N\N=C\c2cccc([N+](=O)[O-])c2)n1Cc1ccco1,0
19,COc1ccc(N(CC(=O)NCCSc2ccccn2)S(C)(=O)=O)cc1Cl,0
20,Cc1cccc(-n2c(C)nc3sccc3c2=O)c1,0
